Many of the other results were omitted from the sample, so hits are more common in it than they were.
FBPA Giardia inh: Giardia lamblia aldolase inhibition. A8B2U2. purified Giardia FBPA. Potency, µM (top dose mostly 59.6 µM), without a hit: at the highest dose activity, negative = inhibition, hits mostly inhibitors. 290,000 tested, 0.71% active; also: potency is read from the fitted curve at half-maximal effect; % is scaled to controls: 0 for no effect and ±100 for the full control effect; nearly all actives have a fitted effect of over 55% in size
Target sequence (A8B2U2 whole entry, looked up): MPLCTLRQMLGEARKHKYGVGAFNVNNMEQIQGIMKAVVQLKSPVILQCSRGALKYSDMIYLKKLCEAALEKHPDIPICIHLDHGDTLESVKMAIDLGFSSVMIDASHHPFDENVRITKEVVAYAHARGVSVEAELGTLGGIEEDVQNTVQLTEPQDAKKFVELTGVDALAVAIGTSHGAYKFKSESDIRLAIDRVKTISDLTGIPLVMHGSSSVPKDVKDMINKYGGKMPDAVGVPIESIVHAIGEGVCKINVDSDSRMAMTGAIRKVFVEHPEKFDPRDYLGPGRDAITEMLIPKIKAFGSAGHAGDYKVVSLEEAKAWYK
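Giardia FBPA (40 nM reagent) was preincubated 10 min at RT with compound (up to 57.5 uM final), then substrate plus GAPDH/TPI/NAD/arsenate coupling system with diaphorase/resazurin was added; resorufin fluorescence (525/598 nm) was read after 20 min.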
Tb PYK inh: inhibitors of Trypanosoma brucei pyruvate kinase; Q57TT1; TbPYK enzyme, Kinase-Glo Plus ATP luminescence, 45 min; Potency, µM (series often up to 76.8 µM), without a hit: top-dose activity, negative = inhibition, actives largely listed as inhibitors; 410,000 tested, 0.12% active; also: potency is read from the fitted curve at half-maximal effect; % is scaled to controls: 0 for no effect and ±100 for the full control effect; nearly all actives have a fitted effect of over 50% in size
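T. brucei PYK with substrate was exposed to pin-transferred compounds across a concentration series, then started with 130 uM ADP (final). After 45 min at room temperature, Kinase-Glo Plus luminescence was read, normalized and curve-fitted.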
CHX counter: affects cycloheximide protein synthesis inhibition readout, counter-screen; AID 2314; cell reporter, cycloheximide protein synthesis inhibition counterscreen; max response, %; 300,000 tested, 12% active; in the data active = max response mostly above about 13%, no sharp cut-off; inactive = mostly below about 14%; also: read at 38.3 µM for the half of the compounds with a filed dose; 0% is about no effect
Shiga inhibitor: blocks Shiga toxin action in Vero cells; Vero cells, Shiga toxin protein synthesis inhibition reporter; inhibition, % at 38.7 µM; 290,000 tested, 9.2% active; AID 2315; in the data active = inhibition mostly above about 28%, no sharp cut-off; inactive = mostly below about 43%; also: 0% is about no effect
Sm TGR block: inhibitors of Schistosoma mansoni thioredoxin glutathione reductase; 360,000 tested, 3% active; Q962Y6; Potency, µM (series often up to 114 µM), without a hit: at the highest dose activity change, negative = inhibition, hits mostly inhibitors; purified TGR, DTNB reduction, TNB absorbance 405 nm; also: potency is read from the fitted curve at half-maximal effect; % is scaled to controls: 0 for no effect and ±100 for the full control effect; nearly all actives have a fitted effect of over 60% in size
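Kinetic colorimetric format: TGR-catalysed, NADPH-driven DTNB reduction monitored via TNB absorbance. Enzyme dispensed at 20 nM; compound exposure 15 min at room temperature before reaction start.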
LmPK inhibitor: LmPK (Leishmania mexicana) enzyme inhibition; Potency, µM (doses to about 57.5 µM), for the others: top-dose activity change, negative = inhibition, most hits filed as inhibitors; 290,000 tested, 0.37% active; purified LmPK, Kinase-Glo ATP luminescence, 1 h; also: potency is read from the fitted curve at half-maximal effect; % is scaled to controls: 0 for no effect and ±100 for the full control effect
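Pyruvate kinase activity monitored as ATP production (luciferase luminescence). Conditions: 0.1 nM enzyme, 0.5 mM PEP, 0.1 mM ADP, 1 h, RT; normalized against uninhibited and no-enzyme wells.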
* marks the source's active call; other numbers are inactive results; ? = inconclusive; · = no result given; [ ] = another dose, or the depositor's remark. Unless noted, calls follow the shape of the dose curve; as a rule, active = well fitted curve in the direction sought with a large enough effect; inconclusive = small, poorly fitted or top-dose-only effect, or another doubt; inactive = no such curve, though single readings can be large; an effect the other way counts as inactive or inconclusive.

SMILES	FBPA Giardia inh	Tb PYK inh	CHX counter	Shiga inhibitor	Sm TGR block	LmPK inhibitor
O=C(c1ccco1)N1CCN(Cc2nc(-c3cccs3)no2)CC1	-5%	-8%	11*	35*	?	2%
CCC1CCCCC1	5%	·	-6	-3	·	·
O=C(CCc1c[nH]c2ccccc12)OCC(=O)N1CCN(S(=O)(=O)c2ccccc2)CC1	·	1%	·	·	-3%	·
O=C(CSc1ccc(-c2ccco2)nn1)N1CCCCCC1	-5%	-7%	24	51*	25µM*	0%
CC(N)CCCC(C)(C)O (stereo not drawn)	0%	-5%	·	·	·	·
CC(C)C[C@H](NC(=O)[C@H](CCCCN)NC(=O)CNC(=O)[C@H](CC(C)C)NC(=O)[C@@H](NC(=O)[C@@H]1CSSC[C@H](N)C(=O)N[C@@H](CO)C(=O)N[C@@H](CC(N)=O)C(=O)N[C@@H](CC(C)C)C(=O)N[C@@H](CO)C(=O)N[C@@H]([C@@H](C)O)C(=O)N1)C(C)C)C(=O)N[C@@H](CO)C(=O)N[C@@H](CCC(N)=O)C(=O)N[C@@H](CCC(=O)O)C(=O)N[C@@H](CC(C)C)C(=O)N[C@@H](Cc1cnc[nH]1)C(=O)N[C@@H](CCCCN)C(=O)N[C@@H](CC(C)C)C(=O)N[C@@H](CCC(N)=O)C(=O)N[C@H](C(=O)N[C@@H](Cc1ccc(O)cc1)C(=O)N1CCC[C@H]1C(=O)N[C@@H](CCCNC(=N)N)C(=O)N[C@H](C(=O)N[C@@H](CC(N)=O)C(=O)N[C@H](C(=O)NCC(=O)N[C@@H](CO)C(=O)NCC(=O)N[C@H](C(=O)N1CCC[C@H]1C(N)=O)[C@@H](C)O)[C@@H](C)O)[C@@H](C)O)[C@@H](C)O	4%	·	-8	-6	·	·
Cc1cc(Br)ccc1NC(=O)CN1C(=O)C2CC=CCC2C1=O (stereo not drawn)	·	-5%	·	·	13µM*	·
Cc1ccn2cc(-c3ccc4c(c3)NC(=O)CO4)nc2c1	?	1%	32	75*	-6%	-4%
Cc1sc2ncnc(N/N=C/c3cccc(O)c3)c2c1C	-22%	-7%	42*	29*	1%	-2%
CC(CN1CCOCC1)OC(=O)/C=C/c1ccccc1 (stereo not drawn)	-2%	3%	44*	84*	8%	0%
O=C(Oc1ccc([N+](=O)[O-])cc1)c1cc(-c2ccccc2)nc2ccccc12	6%	3%	-2	28	26%	-2%
CC(C)c1ccc(-c2noc(SCC(=O)N3CCCCC3C)n2)cc1 (stereo not drawn)	·	1%	·	·	3%	·
COc1ccc(CN(C)C(=O)Cn2ccc(N)nc2=O)cc1OC	·	-4%	·	·	1%	·
CS(=O)(=O)c1ccccc1-c1nnc(-c2ccc(Cl)cc2)o1	-9%	-4%	19*	64*	6%	-3%
Cc1ccc(S(=O)(=O)c2nnn3c2nc(Nc2ccc(C(C)C)cc2)c2sccc23)cc1C	·	-7%	·	·	7%	·
CCN1CCN(c2cc(C)c3cc(NC(=O)c4ccc(Br)o4)ccc3n2)CC1	-19%	1%	15*	102	-7%	5%
COc1ccc(N2CCN(c3cnc4ccccc4n3)CC2)cc1	3%	-9%	37*	70*	·	-1%
COc1ccc(-c2cn(Cc3ccc([N+](=O)[O-])cc3)nn2)cc1	-8%	2%	10	24*	-3%	0%
CCCOc1ccc2c(CC)cc(=O)oc2c1C	7%	-15%	11*	31	1%	-10%
Cc1cccc(-c2[nH]ncc2-c2ccc3ncccc3n2)n1	·	2%[157 µM]	·	·	·	·
C/C(CC(=O)Nc1ccc([N+](=O)[O-])cc1)=N\NC(=O)c1ccccc1O	-12%	2%	24*	·	-25%	3%
COC(=O)c1ccc(C#CC(NP(=O)(c2ccccc2)c2ccccc2)c2ccccc2)cc1 (stereo not drawn)	-11%	·	·	·	·	·
COC(=O)C1=C(C(=O)OC)C2OC1c1cc3ccccc3cc12	·	28µM*	·	·	·	·
COc1cccc(-c2cc(C(=O)NC3CCCC3)no2)c1	-9%	0%	47*	145*	1%	-9%
O=C(NC(=S)Nc1ccccc1F)c1ccc(Br)o1	-10%	-1%	33*	124*	-8%	2%
SMILES	FBPA Giardia inh	Tb PYK inh	CHX counter	Shiga inhibitor	Sm TGR block	LmPK inhibitor
CCCCNc1cnn(-c2ccccc2)c(=O)c1Cl	0%	-6%	33*	75*	7%	1%
O=c1c2c3c(sc2nc2n1N=C(c1cccs1)CS2)CCCC3	-11%	?	19*	73*	-1%	-6%
CCCOC(=O)c1ccc(NC(=O)C2C3CCC(C3)C2C(=O)O)cc1 (stereo not drawn)	8%	-2%	47*	20*	0%	3%
COc1ccc(NC(=O)C2CCCN(C(=O)c3ccc(Cl)cc3)C2)cc1S(=O)(=O)N(C)C (stereo not drawn)	·	-2%	·	·	-21%	·
O=[N+]([O-])c1ccc2nc(-c3ccc(OC(F)F)cc3)cn2c1	?	-5%	45*	73*	1%	-4%
Cc1cc2c(C(C)C)c(O)c(O)c(C=O)c2c(O)c1-c1c(C)cc2c(C(C)C)c(O)c(O)c(C=O)c2c1O	?	-12%	1	7	50µM*	7%
CCOC(=O)C(NC(=O)CCl)(Nc1sc(C)c(CC)c1C#N)C(F)(F)F (stereo not drawn)	-3%	-3%	1	12	16µM*	3%
Cc1ccc(-n2nc3c(=O)n(CCCC(=O)NCCc4ccccc4Cl)nc(C)c3c2C)cc1	·	5%	11	-3	-3%	·
Cc1nc2ccc(NC(=O)N(C)c3ccccc3)cc2s1	2%	-12%	40*	55*	0%	-10%
Cn1ccnc1SCC(=O)c1cccc(C(F)(F)F)c1	11%	-10%	26*	72*	-12%	3%
CCCC(=O)OCCNc1cc(Sc2nc3ccccc3[nH]2)c2nonc2c1[N+](=O)[O-]	?	-20%	-5	-7	0.5µM*	1%
Oc1ccc(/C=N/NC(=S)N/N=C/c2ccc(O)cc2)cc1	17%	-20%	40*	62*	·	?
Fc1cccc(Cc2c(C3CCCCC3)nc3ccc(Br)cn23)c1	·	4%	·	·	·	·
Cc1cc2c(cc1S(=O)(=O)N1CCOCC1)NC(=O)CO2	-5%	0%	2	-2	5%	-3%
Cc1nc(NCc2ccccc2)c2nc(-c3ccccc3)n(CCCN(C)C)c2n1	3%	·	·	·	·	·
CCC(C)Sc1ccc([C@H]2N[C@@](Cc3ccccc3)(C(=O)OC)[C@H]3C(=O)N(CC)C(=O)[C@@H]23)cc1 (stereo partly drawn)	·	0%	·	·	1%	·
O=C1C(c2[nH]c3ccc(S(=O)(=O)O)cc3c2O)=Nc2ccc(S(=O)(=O)O)cc21	18µM*	0%	11	-3	·	·
O=C(COc1ccc(Cl)cc1Cl)NNC(=O)c1cccnc1	·	0%	14	26	-1%	0%
COc1ccccc1OCCn1cc(C(=O)O)c2ccccc21	13%	-4%	1	22	14%	-1%
C/C(CC(=O)Nc1ccc(N(C)C)cc1)=N\NC(=O)c1ccc(Cl)cc1Cl	2%	-7%	17	19	-7%	6%
CCc1ccc(NC(=O)CSC2=Nc3ccccc3C3=NC(CC(=O)NCc4cccs4)C(=O)N23)cc1 (stereo not drawn)	·	-9%	·	·	4%	·
COC(=O)c1ccc(C(NC(=O)OCc2ccccc2)/C(=C/[C@@H](C)C(=O)NCc2cc(C)n(C)n2)c2cccnc2)cc1 (stereo partly drawn)	1%	·	·	·	·	·
COCCNC(=S)Nc1cc(OC)c(NC(=O)c2ccco2)cc1OC	3%	-3%	22*	27	-20%	5%

High-throughput results (PubChem BioAssay)
